Data published in PubChem BioAssay AID1159580 (chemical genetic matrix, 2015).
The campaign covered roughly 5,500 compounds. About 2,000 (36%) were called active. Another 18% or so got no clear call; they are omitted. Rule as the data show it: active = normalized growth mostly below about 0.91 (no sharp cut-off); inconclusive = no clear call, values can overlap the other calls; inactive = mostly above about 0.92. The list shows a part of the results.

Experiment: chemical genetic growth profiling, strain panel (AID 1159580);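 also: tested at 20 µM; growth read once vehicle control cultures reached saturation at 30 °C; 1 = growth at the plate median or of vehicle wells; lower values mean less growth of the strain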
Conditions: growth OD
[1] = S. cerevisiae deletion strains, locus YDL101C, strain DUN1, active compounds read low
[2] = S. cerevisiae deletion strains, locus YHR030C, strain SLT2, active compounds read low

Measured: normalized growth

COc1ccc(CCNC(=S)Nc2cccc(C(F)(F)F)c2)cc1OC
inactive: S. cerevisiae deletion strains, locus YAL013W, strain DEP1, active compounds read low 0.997 | S. cerevisiae deletion strains, locus YBR229C, strain ROT2, active compounds read low 0.995 | [1] 0.999 | S. cerevisiae deletion strains, locus YDR150W, strain NUM1, active compounds read low 0.957 | S. cerevisiae deletion strains, locus YEL061C, strain CIN8, active compounds read low 1.02 | S. cerevisiae deletion strains, locus YGR078C, strain PAC10, active compounds read low 0.971 | [2] 0.9 | S. cerevisiae deletion strains, locus YHR087W, strain rtc3, active compounds read low 1.03 | S. cerevisiae deletion strains, locus YJL187C, strain SWE1, active compounds read low 1.01 | S. cerevisiae deletion strains, locus YJR043C, strain POL32, active compounds read low 0.968 | S. cerevisiae deletion strains, locus YJR075W, strain HOC1, active compounds read low 0.981 | S. cerevisiae deletion strains, locus YLR039C, strain RIC1, active compounds read low 0.837 | S. cerevisiae deletion strains, locus YLR058C, strain SHM2 (second series), active compounds read low 1.01 | S. cerevisiae deletion strains, locus YLR085C, strain ARP6, active compounds read low 0.962 | S. cerevisiae deletion strains, locus YLR262C, strain YPT6, active compounds read low 0.831 | S. cerevisiae deletion strains, locus YML094W, strain GIM5, active compounds read low 0.968 | S. cerevisiae deletion strains, locus YMR219W, strain ESC1, active compounds read low 1 | S. cerevisiae deletion strains, locus YMR263W, strain SAP30, active compounds read low 0.981 | S. cerevisiae deletion strains, locus YNL128W, strain TEP1, active compounds read low 0.987 | S. cerevisiae deletion strains, locus YNL153C, strain GIM3, active compounds read low 0.969 | S. cerevisiae deletion strains, locus YNL298W, strain CLA4 (second series), active compounds read low 1 | S. cerevisiae deletion strains, locus YNL322C, strain KRE1, active compounds read low 0.996 | S. cerevisiae deletion strains, locus YNR030W, strain Alg12, active compounds read low 1 | S. cerevisiae deletion strains, locus YOL006C, strain TOP1, active compounds read low 0.964 | S. cerevisiae deletion strains, locus YPL055C, strain LGE1, active compounds read low 1 | S. cerevisiae deletion strains, locus YPL241C, strain CIN2, active compounds read low 0.969 | S. cerevisiae deletion strains, locus YPR135W, strain CTF4, active compounds read low 0.895 | S. cerevisiae strains, strain wild type, active compounds read low 0.982

FC(F)(F)c1cccc(NNC(=S)Nc2ccccc2)c1
inactive: S. cerevisiae deletion strains, locus YAR019C, strain CDC15, active compounds read low 0.996 | S. cerevisiae deletion strains, locus YBL105C, strain PKC1, active compounds read low 1 | S. cerevisiae deletion strains, locus YBR135W, strain CKS1, active compounds read low 1 | S. cerevisiae deletion strains, locus YBR136W, strain MEC1, active compounds read low 0.999 | S. cerevisiae deletion strains, locus YBR160W, strain CDC28, active compounds read low 0.997 | S. cerevisiae deletion strains, locus YDL017W, strain CDC7, active compounds read low 0.998 | S. cerevisiae deletion strains, locus YDL028C, strain MPS1, active compounds read low 1 | [1] 0.994 | S. cerevisiae deletion strains, locus YDL108W, strain KIN28, active compounds read low 1.01 | S. cerevisiae deletion strains, locus YDL132W, strain cdc53, active compounds read low 0.99 | S. cerevisiae deletion strains, locus YDL214C, strain PRR2, active compounds read low 0.951 | S. cerevisiae deletion strains, locus YDR052C, strain DBF4, active compounds read low 0.998 | S. cerevisiae deletion strains, locus YDR054C, strain cdc34, active compounds read low 0.989 | S. cerevisiae deletion strains, locus YDR226W, strain ADK1, active compounds read low 0.999 | S. cerevisiae deletion strains, locus YDR477W, strain SNF1, active compounds read low 0.882 | S. cerevisiae deletion strains, locus YER123W, strain YCK3, active compounds read low 0.912 | S. cerevisiae deletion strains, locus YER133W, strain GLC7, active compounds read low 0.975 | S. cerevisiae deletion strains, locus YFL009W, strain cdc4, active compounds read low 1 | S. cerevisiae deletion strains, locus YFL029C, strain CAK1, active compounds read low 1 | S. cerevisiae deletion strains, locus YFR003C, strain YPI1, active compounds read low 1.01 | S. cerevisiae deletion strains, locus YFR019W, strain FAB1, active compounds read low 0.974 | S. cerevisiae deletion strains, locus YFR028C, strain CDC14, active compounds read low 1 | S. cerevisiae deletion strains, locus YGR040W, strain KSS1, active compounds read low 0.897 | S. cerevisiae deletion strains, locus YGR052W, strain FMP48, active compounds read low 0.957 | S. cerevisiae deletion strains, locus YGR092W, strain DBF2, active compounds read low 0.807 | S. cerevisiae deletion strains, locus YHR079C, strain IRE1, active compounds read low 0.848 | S. cerevisiae deletion strains, locus YHR082C, strain KSP1, active compounds read low 0.876 | S. cerevisiae deletion strains, locus YHR205W, strain SCH9, active compounds read low 0.877 | S. cerevisiae deletion strains, locus YIL147C, strain SLN1, active compounds read low 0.998 | S. cerevisiae deletion strains, locus YJL095W, strain BCK1, active compounds read low 0.856 | S. cerevisiae deletion strains, locus YJL128C, strain PBS2, active compounds read low 0.986 | S. cerevisiae deletion strains, locus YJL157C, strain FAR1, active compounds read low 0.945 | S. cerevisiae deletion strains, locus YJR016C, strain ILV3, active compounds read low 0.996 | S. cerevisiae deletion strains, locus YJR066W, strain TOR1 (second series), active compounds read low 0.812 | S. cerevisiae deletion strains, locus YJR066W, strain TOR1, active compounds read low 0.861 | S. cerevisiae deletion strains, locus YKL048C, strain ELM1, active compounds read low 0.948 | S. cerevisiae deletion strains, locus YKL067W, strain YNK1, active compounds read low 0.937 | S. cerevisiae deletion strains, locus YKL101W, strain HSL1, active compounds read low 0.907 | S. cerevisiae deletion strains, locus YKL193C, strain SDS22, active compounds read low 1 | S. cerevisiae deletion strains, locus YKL203C, strain TOR2, active compounds read low 0.968 | S. cerevisiae deletion strains, locus YLR133W, strain CKI1, active compounds read low 0.946 | S. cerevisiae deletion strains, locus YLR403W, strain SFP1, active compounds read low 0.929 | S. cerevisiae deletion strains, locus YML070W, strain DAK1, active compounds read low 0.947 | S. cerevisiae deletion strains, locus YMR001C, strain CDC5, active compounds read low 1.01 | S. cerevisiae deletion strains, locus YMR205C, strain PFK2 (second series), active compounds read low 0.971 | S. cerevisiae deletion strains, locus YMR277W, strain FCP1, active compounds read low 0.994 | S. cerevisiae deletion strains, locus YNL006W, strain LST8, active compounds read low 1 | S. cerevisiae deletion strains, locus YNL020C, strain ARK1, active compounds read low 0.925 | S. cerevisiae deletion strains, locus YNL161W, strain CBK1, active compounds read low 0.997 | S. cerevisiae deletion strains, locus YNL183C, strain NPR1, active compounds read low 0.874 | S. cerevisiae deletion strains, locus YNL207W, strain RIO2, active compounds read low 0.998 | S. cerevisiae deletion strains, locus YNL222W, strain SSU72, active compounds read low 0.999 | S. cerevisiae deletion strains, locus YNL307C, strain MCK1 (second series), active compounds read low 0.825 | S. cerevisiae deletion strains, locus YOL078W, strain AVO1, active compounds read low 0.995 | S. cerevisiae deletion strains, locus YOL136C, strain PFK27, active compounds read low 0.938 | S. cerevisiae deletion strains, locus YOR061W, strain CKA2, active compounds read low 0.856 | S. cerevisiae deletion strains, locus YOR119C, strain RIO1, active compounds read low 0.993 | S. cerevisiae deletion strains, locus YOR231W, strain MKK1, active compounds read low 0.882 | S. cerevisiae deletion strains, locus YOR329C, strain SCD5, active compounds read low 0.996 | S. cerevisiae deletion strains, locus YPL031C, strain PHO85, active compounds read low 0.894 | S. cerevisiae deletion strains, locus YPL153C, strain RAD53, active compounds read low 0.919 | S. cerevisiae deletion strains, locus YPL204W, strain HRR25, active compounds read low 0.89 | S. cerevisiae deletion strains, locus YPL209C, strain IPL1, active compounds read low 0.997 | S. cerevisiae deletion strains, locus YPR025C, strain CCL1, active compounds read low 1 | S. cerevisiae deletion strains, locus YPR106W, strain ISR1, active compounds read low 1.01 | S. cerevisiae deletion strains, locus YPR111W, strain DBF20, active compounds read low 1 | S. cerevisiae deletion strains, strain NNK1, active compounds read low 0.995 | S. cerevisiae deletion strains, strain TSCII, active compounds read low 1
active: [2] 0.754 | S. cerevisiae deletion strains, locus YLR113W, strain HOG1, active compounds read low 0.764 | S. cerevisiae deletion strains, locus YPL256C, strain CLN2, active compounds read low 0.848
